From PubChem BioAssay
MRP1 act – MRP-1 activation. AID 799. H69AR cells + doxorubicin, viability rescue, CellTiter-Glo. 140,000 tested, 0.61% active. viability increase, % at 10 µM;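 active = viability gain under doxorubicin at or above a set limit, the compound median plus 3 SD, cut at about 4.7% in these data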;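 also: MRP-1 overexpressing cells given doxorubicin 25 µM after compound pretreatment; 18-22 h compound pretreatment then 72 h with doxorubicin before readout; 0% = doxorubicin-only wells and 100% = vehicle-treated cells without doxorubicin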
PLAP act – activators of human placental alkaline phosphatase | purified PLAP enzyme, luminescent substrate read-out; active compounds read high | 96,000 tested, 1.2% active | activation fold at 20 µM; in the data active = activation fold above about 2
PTPN22 inh 2 – LYP (human) phosphatase inhibition. inhibition, % at 2 µM. Q9Y2R2. 96,000 tested, 0.21% active. recombinant LYP catalytic domain, DiFMUP fluorescence;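 active = inhibition at 2 µM at or above a set limit, the screen mean plus 3 SD, cut at about 24% in these data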;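 also: 0% = DMSO with enzyme and 100% = enzyme fully blocked by orthovanadate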
Target sequence (Q9Y2R2 whole entry, looked up, the tested form may be a part): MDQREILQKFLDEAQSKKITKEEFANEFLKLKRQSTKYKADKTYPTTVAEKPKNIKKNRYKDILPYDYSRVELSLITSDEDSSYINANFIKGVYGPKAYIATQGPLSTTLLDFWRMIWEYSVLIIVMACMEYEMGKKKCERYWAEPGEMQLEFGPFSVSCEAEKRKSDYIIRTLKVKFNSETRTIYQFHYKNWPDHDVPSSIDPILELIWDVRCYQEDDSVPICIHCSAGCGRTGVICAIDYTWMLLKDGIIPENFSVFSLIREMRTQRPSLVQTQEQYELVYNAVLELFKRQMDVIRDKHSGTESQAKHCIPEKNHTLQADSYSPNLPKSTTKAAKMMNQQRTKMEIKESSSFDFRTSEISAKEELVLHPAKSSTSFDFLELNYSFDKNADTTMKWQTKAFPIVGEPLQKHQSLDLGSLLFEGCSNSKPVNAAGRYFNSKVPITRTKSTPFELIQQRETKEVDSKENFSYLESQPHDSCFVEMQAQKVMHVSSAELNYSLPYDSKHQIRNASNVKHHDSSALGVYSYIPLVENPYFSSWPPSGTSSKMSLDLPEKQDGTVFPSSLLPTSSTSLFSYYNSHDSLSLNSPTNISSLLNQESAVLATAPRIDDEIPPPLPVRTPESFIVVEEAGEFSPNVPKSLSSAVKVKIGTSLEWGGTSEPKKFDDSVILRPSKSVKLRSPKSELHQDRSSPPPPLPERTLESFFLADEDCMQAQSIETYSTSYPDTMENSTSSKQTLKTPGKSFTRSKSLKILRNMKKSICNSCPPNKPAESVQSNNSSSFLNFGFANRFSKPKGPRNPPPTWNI
FAK inh – inhibitors of human focal adhesion kinase; Q05397; biochemical FAK kinase activity assay; inhibition, %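 (tested at 7 µM)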; 97,000 tested, 0.84% active; AID 727; in the data active = inhibition above about 19%;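 also: 0% = DMSO and 100% = reference compound high control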
MRP reversal – MRP-mediated drug resistance reversal; AID 602; differential viability (reversal), % at 10 µM; 85,000 tested, 0.04% active; H69AR cells + 2 uM doxorubicin, CellTiter-Glo, 72 h;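 active = viability drop by adding the cancer drug above about 55%, with treated viability meeting a 40% cutoff, limit read from the data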;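 also: viability without doxorubicin minus viability with 2 µM doxorubicin for each compound; larger differential means the compound sensitizes cells more to doxorubicin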
LYP act – increases human PTPN22 phosphatase activity; recombinant LYP, DiFMUP fluorescence; 0 = plate median, 100 = signal doubled; activation, % at 2 µM; 96,000 tested, 0.11% active;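 active = activation at 2 µM above a set limit, the mean plus 5 SD, cut at about 37% in these data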
Numbers without * were called inactive. Only some compounds are listed: those with a hit (about 2.2% of all), similar ones and a draw of the others.

Screening N#Cc1cc2c(nc1SCc1ccccc1)CCCCC2 returned MRP1 act 3, PLAP act 1, PTPN22 inh 2 1, FAK inh 2, MRP reversal 4 and LYP act 1.
`COc1ccc(C2C(=O)N(C3CCCCC3)CC(=O)N2C2CCCCC2)cc1` (stereo not given) gave MRP1 act -2, PLAP act 1.6, PTPN22 inh 2 25*, FAK inh 0, MRP reversal -6 and LYP act -24.
CCn1c(SCc2ccc(Cl)cc2)nc2nc3c(cc2c1=O)CCCC3 was read as MRP1 act 5.4*.
Cc1ccccc1N=CC=C1OC(C)(C)C(C)(C)O1 was read as MRP1 act 0.
`N#Cc1c(-c2ccccc2)nc(SCC(=O)Nc2ccccc2)[nH]c1=O` gave MRP1 act 9.6*.
O=C(CSCc1ccc(Cl)cc1)N/N=C/c1ccccc1 was read as MRP1 act 4.8*, PLAP act 1, PTPN22 inh 2 -9, FAK inh 0 and LYP act 6.
CCc1ccccc1NC(=O)CSc1nnc([C@@H]2CCCN2C(=O)OC(C)(C)C)o1 was read as MRP1 act -7, PLAP act 2.1*, PTPN22 inh 2 0, FAK inh 2, MRP reversal 0 and LYP act -3.
Screening O=C(CC1C(=O)N(c2ccccc2)C(=S)N1c1ccccc1)c1ccccc1 (stereo not given) returned MRP1 act -2.
`CC(C)CCC(C)N=Cc1c(O)n(Cc2ccccc2)c(=O)c2ccccc12` (stereo not given) gave MRP1 act 0, PLAP act 0.8, PTPN22 inh 2 7, FAK inh 1, MRP reversal -4 and LYP act -6.
For O=C(N/N=C/c1ccncc1)c1cc([N+](=O)[O-])cc([N+](=O)[O-])c1O the results were MRP1 act -4, PLAP act 1, PTPN22 inh 2 46*, FAK inh 4 and LYP act -44.
Screening Brc1ccccc1-c1nnc(CSc2nnnn2-c2ccccc2)o1 returned MRP1 act -1, PLAP act 2.1*, PTPN22 inh 2 8, FAK inh 3, MRP reversal 12 and LYP act -10.
O=C(Cn1ccc(C(F)(F)F)n1)N/N=C/c1ccc2c(c1)OCO2 was read as MRP1 act 0.
`C/C(=N\N=c1/scc(C)n1Cc1ccco1)c1cccc([N+](=O)[O-])c1` gave MRP1 act 4.
For CCC(=O)c1ccc(N2CCOCC2)c(F)c1 the results were MRP1 act 7.7*, PTPN22 inh 2 13, FAK inh 0, MRP reversal -5 and LYP act -13.
CSc1nc(C)cc(OCC(=O)N/N=C/c2ccccc2O)n1 was read as MRP1 act 4.
Screening COc1ccc(NC(=O)CSc2nc3ncccc3[nH]2)cc1OC returned MRP1 act -3, PLAP act 2*, PTPN22 inh 2 -6, FAK inh 1, MRP reversal 7 and LYP act 9.
`CC(C)(C)c1ccc(/C=C2\SC(=O)N(CCNC(=O)c3cccc(S(=O)(=O)N4CCOCC4)c3)C2=O)cc1` gave MRP1 act -4.
For Cc1ccc(-n2nnc3c(=O)n(Cc4cc(C)ccc4C)cnc32)cc1 the results were MRP1 act -4, PTPN22 inh 2 9, FAK inh 22*, MRP reversal -5 and LYP act -6.
COc1cccc(N2C(=O)C(Cc3c[nH]c4ccccc34)NC2=S)c1 (stereo not given) was read as MRP1 act -2.
`COC(=O)C1=CN(CCCN2CCCC2=O)C=C(C(=O)OC)C1c1ccccc1C(F)(F)F` gave MRP1 act -3, PLAP act 2.1*, PTPN22 inh 2 -6, FAK inh 6, MRP reversal 39 and LYP act 4.
For CCOC(=O)c1[nH]cnc1C(=O)Nc1ccncc1 the results were MRP1 act -2, PLAP act 2.5*, PTPN22 inh 2 -19, FAK inh 4, MRP reversal -4 and LYP act 14.
COc1ccc(NC(=O)c2cc3c(-c4ccc(OC)c(OC)c4)nn(C)c3s2)cc1OC was read as MRP1 act -4, PLAP act 2.3*, PTPN22 inh 2 -6, FAK inh -5, MRP reversal -6 and LYP act 4.
`CCNc1ccc(C(=O)OCC(=O)N(Cc2ccccc2)C(C)(C)C)cc1[N+](=O)[O-]` gave MRP1 act 2.
`CCc1nnc(NC(=O)CN2CCC(O)(c3ccccc3OC)CC2)s1` gave MRP1 act 0, PLAP act 1.4, PTPN22 inh 2 10, FAK inh 3, MRP reversal -4 and LYP act -6.
Screening CCOC(=O)Cc1cc(=O)[nH]c(Nc2nc3ccccc3o2)n1 returned MRP1 act -4, PLAP act 1.7, PTPN22 inh 2 5, FAK inh -3, MRP reversal 1 and LYP act -7.
For Cc1ccc([N+](=O)[O-])cc1NC(=O)C(Sc1ccccc1)c1ccccc1 (stereo not given) the results were MRP1 act -3.
`CC(C)OC(=O)/C(=C\c1cccc2ccccc12)NC(=O)c1ccccc1` gave MRP1 act -2.
For CN(C)c1ccc(NC(=O)CSc2nnc(-c3cccs3)n2Cc2ccco2)cc1 the results were MRP1 act 0, PLAP act 1.4, PTPN22 inh 2 7, FAK inh 3, MRP reversal -9 and LYP act -5.
For c1cncc(Nc2nc(-c3ccncc3)cs2)c1 the results were MRP1 act -2, PLAP act 0.8 and MRP reversal -4.
CCNC(=S)NNC(=O)c1cccn(Cc2ccc(Cl)cc2Cl)c1=O was read as MRP1 act -2, PLAP act 1.7, PTPN22 inh 2 60*, FAK inh 4 and LYP act -59.
CCc1ccc(S(=O)(=O)NCc2cn3ccccc3n2)s1 was read as MRP1 act -1, PLAP act 2*, PTPN22 inh 2 3, FAK inh 0, MRP reversal 10 and LYP act -2.
Cc1nc(SCc2ccccc2C)n[nH]1 was read as MRP1 act 0, PLAP act 2*, PTPN22 inh 2 13, FAK inh 0, MRP reversal -3 and LYP act -14.
`Cc1nnc(NC(=O)c2c(F)cccc2F)s1` gave MRP1 act 9.3*, PLAP act 0.9, PTPN22 inh 2 -7, FAK inh 2, MRP reversal -1 and LYP act 4.
Screening O=C(CCCSc1nc2ccccc2[nH]1)NCc1ccccc1 returned MRP1 act 1.
For Cc1nnc(SCC(=O)Nc2ccc3c(c2)COC3=O)n1-c1ccccc1 the results were MRP1 act 1, PLAP act 1.5, PTPN22 inh 2 2, FAK inh 1 and LYP act -5.
Cc1cccc(OCc2nc(-c3ccccn3)n[nH]2)c1 was read as MRP1 act -1, PLAP act 1.9, PTPN22 inh 2 9, FAK inh -1, MRP reversal -19 and LYP act -9.
Nn1c(SCc2nc3ccccc3[nH]2)nnc1-c1cccnc1 was read as MRP1 act 0, PLAP act 2* and MRP reversal -5.
Cc1cc2nc(C)n(CCCNC(=O)Nc3cccc4ccccc34)c2cc1C was read as MRP1 act 2, PTPN22 inh 2 -12, FAK inh 4, MRP reversal 13 and LYP act 11.
Screening CCn1c(-c2cc(-c3ccc(OC(C)C)cc3)nc3ccccc23)n[nH]c1=S returned MRP1 act 3, PLAP act 2.2*, PTPN22 inh 2 0, FAK inh 0 and LYP act 3.
